For eight compounds, growth results are on record in PubChem BioAssay (NCI).

The panel holds about 83,000 compounds, 20% with a hit somewhere; the sample as a whole holds those more often.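 Values shown are percent growth following 48 h exposure of cells in 96-well plates to a single concentration of compound; below 10 was considered active.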 A number with no mark means an inactive call. Activity calls are given as the source filed them.

Some test systems named below: NCI-H23 lung; NCI-H226 lung; NCI-H322M lung; HOP-62 NSCLC; NCI-H460 lung; NCI-H522 lung; A549/ATCC NSCLC; 786-0 renal; COLO 205 colon; DU-145 prostate; K-562 leukemia; MALME-3M melanoma; MDA-MB-231 breast; RXF 393 renal; SF-268 CNS; SF-295 CNS; SF-539 CNS; UACC-257 melanoma; M14 melanoma.
Common to all, as to experiment: NCI-60 one-dose screen, 48 h (100 = growth as untreated, 0 = no growth, -100 = all killed)
Holding throughout (settings): 10 µM unless noted

For `CC(=O)N1N=C(C2C(=O)N(C)C(=O)N(C)C2=O)CC1c1ccccc1C(=O)O` (configuration not stated), the growth in the test on NCI-H23 lung was 98.3%; in the test with NCI-H226 lung, 108%; with NCI-H322M lung, 97.1%; in the test with HOP-62 NSCLC it was 97.2%; with NCI-H460 lung, 104%; in the test on NCI-H522 lung it was 83.3%. Besides, the growth with A549/ATCC NSCLC is 98.4%; with 786-0 renal, 98.2%; in the test with COLO 205 colon, 108%; with DU-145 prostate, 103%; in the test on K-562 leukemia it was 87.5%; in the test with MALME-3M melanoma, 104%. Moreover, the growth in the test on MDA-MB-231 breast was 104%; in the test with RXF 393 renal it was 104%; in the test with SF-268 CNS, 96.7%; in the test with SF-295 CNS, 112%; in the test on SF-539 CNS, 104%; in the test on UACC-257 melanoma, 95.7%. The growth with M14 melanoma was 96.7%.

`O=C(O/C(=C/c1ccccc1)C(F)(F)F)c1ccccc1`: the growth with NCI-H23 lung is 109%; in the test on NCI-H226 lung, 102%; with NCI-H322M lung it was 125%; in the test with HOP-62 NSCLC it was 105%; in the test with NCI-H460 lung it was 117%; in the test on NCI-H522 lung, 105%. Further, the growth was 101% in the test on A549/ATCC NSCLC; 107% in the test on 786-0 renal; 99.3% in the test with COLO 205 colon; 102% in the test on DU-145 prostate; 101% in the test on K-562 leukemia; 118% with MALME-3M melanoma. For the same compound, the growth was 95% in the test on MDA-MB-231 breast; 108% with RXF 393 renal; 96% in the test on SF-268 CNS; 114% in the test with SF-295 CNS; 103% in the test with SF-539 CNS; 101% in the test with UACC-257 melanoma. In the test with M14 melanoma, the growth is 107%.

For `Cn1cnc([N+](=O)[O-])c1S(=O)(=O)Oc1cccc2ccccc12`, the growth is 85.5% in the test on NCI-H23 lung; 88.1% in the test on NCI-H226 lung; 104% with NCI-H322M lung; 84.6% in the test with HOP-62 NSCLC; 106% with NCI-H460 lung; -84.3% (active) in the test with NCI-H522 lung. The growth in the test on A549/ATCC NSCLC was 98.4%; in the test with 786-0 renal, 62.7%; with COLO 205 colon, -89.7% (active); with DU-145 prostate, 43.1%; with K-562 leukemia, 3.91% (active); with MALME-3M melanoma, -39.9% (active). In addition, the growth with MDA-MB-231 breast is 76.3%; in the test on RXF 393 renal, 19.6%; in the test with SF-268 CNS, 83.7%; with SF-295 CNS, 102%; in the test on SF-539 CNS, 52.8%; in the test on UACC-257 melanoma, 71%. Besides, the growth with M14 melanoma is -62.9% (active).

`CCCCCCCCCCCCCCCCCC1=NCCN1CCO`: the growth with NCI-H23 lung was 77.1%; in the test on NCI-H226 lung, 106%; with NCI-H322M lung, 88.4%; with HOP-62 NSCLC, 81%; in the test on NCI-H460 lung it was 18.7%; in the test with NCI-H522 lung, 80.8%. For the same compound, the growth in the test on A549/ATCC NSCLC is 64.2%; with 786-0 renal it was 75.6%; in the test with COLO 205 colon, 84.8%; with DU-145 prostate it was 78.7%; in the test on K-562 leukemia it was 64.6%; in the test on MALME-3M melanoma, 129%. Also, the growth is 58.8% with MDA-MB-231 breast; 87.9% in the test on RXF 393 renal; 78.4% in the test with SF-268 CNS; 90% in the test on SF-295 CNS; 78.4% in the test on SF-539 CNS; 84.4% in the test with UACC-257 melanoma. In the test with M14 melanoma, the growth is 84.1%.

`CC(C)[C@@]12C[C@@H](OC(=O)C3CO3)[C@@](C)(O1)[C@@H]1CC[C@@H](C)[C@H]1[C@@H]2OC(=O)/C=C/c1ccccc1` (some centres not stated): the growth in the test with NCI-H23 lung was 85.9%; in the test on NCI-H226 lung it was 68.3%; with NCI-H322M lung it was 83.9%; in the test on HOP-62 NSCLC it was 76.6%; in the test with NCI-H460 lung, 101%; in the test with NCI-H522 lung, 72.8%. The growth in the test with A549/ATCC NSCLC is 75.7%; in the test with 786-0 renal it was 95.5%; in the test on COLO 205 colon, 107%; in the test on DU-145 prostate, 107%; in the test with K-562 leukemia, 105%; with MALME-3M melanoma, 84%. The growth is 76.6% with MDA-MB-231 breast; 67% in the test on RXF 393 renal; 67.2% in the test with SF-268 CNS; 101% in the test on SF-295 CNS; 90.7% with SF-539 CNS; 74.7% in the test on UACC-257 melanoma. The growth with M14 melanoma is 101%.

With `O=C(CCCCCCN1CC(=O)N2[C@@H](c3ccc(Cl)c(Cl)c3)c3[nH]c4ccccc4c3C[C@H]2C1=O)NO`, the growth is 54% with NCI-H23 lung; 84.8% in the test on NCI-H226 lung; 53.5% with NCI-H322M lung; 54.1% with HOP-62 NSCLC; 39.1% in the test on NCI-H460 lung; 17.8% in the test with NCI-H522 lung. Moreover, the growth in the test on A549/ATCC NSCLC is 79.9%; in the test on 786-0 renal it was 71.8%; in the test on COLO 205 colon, 58.9%; with DU-145 prostate, 56.7%; in the test on K-562 leukemia it was 17.9%; in the test on MALME-3M melanoma it was 40%. The growth in the test with MDA-MB-231 breast is 44.4%; in the test with RXF 393 renal, 36.5%; in the test with SF-268 CNS it was 74.7%; in the test with SF-295 CNS it was 61.8%; with SF-539 CNS it was 52%; in the test on UACC-257 melanoma, 65.5%. The growth in the test on M14 melanoma is 50.6%.

For the compound `C[N+](C)(C)CC(=O)N/N=C\c1ccco1`, the growth is 99.6% in the test with NCI-H23 lung; 103% in the test with NCI-H226 lung; 105% in the test with NCI-H322M lung; 86.5% in the test with HOP-62 NSCLC; 108% in the test on NCI-H460 lung; 85.7% in the test on NCI-H522 lung. The growth in the test with A549/ATCC NSCLC was 98.1%; with 786-0 renal, 102%; in the test on COLO 205 colon it was 107%; in the test on DU-145 prostate, 104%; in the test on K-562 leukemia, 53.3%; in the test with MALME-3M melanoma, 100%. Moreover, the growth with MDA-MB-231 breast was 118%; in the test on RXF 393 renal it was 118%; in the test on SF-268 CNS it was 105%; in the test with SF-295 CNS, 106%; with SF-539 CNS, 95.3%; in the test on UACC-257 melanoma it was 106%. Besides, the growth in the test on M14 melanoma was 111%.

As to `COc1ccc(CNc2c3ccccc3nc3ccccc23)cc1F`, the growth in the test on NCI-H23 lung was 27%; in the test with NCI-H226 lung, 43%; in the test with NCI-H322M lung, 31.6%; in the test with HOP-62 NSCLC, 44.5%; with NCI-H460 lung, 6.34% (active); with NCI-H522 lung, 36.2%. Besides, the growth is 22.8% in the test on A549/ATCC NSCLC; 26% with 786-0 renal; 8.7% (active) in the test on COLO 205 colon; 27.2% in the test on DU-145 prostate; 4.81% (active) with K-562 leukemia; 23.6% in the test with MALME-3M melanoma. Besides, the growth in the test with MDA-MB-231 breast was 29.2%; in the test on RXF 393 renal it was 11.1%; in the test with SF-268 CNS, 49.1%; in the test with SF-295 CNS it was 20.1%; in the test on SF-539 CNS, 18.2%; in the test with UACC-257 melanoma it was 37.8%. Also, in the test on M14 melanoma, the growth is 19.9%.
